Compound activity: PubChem, several laboratories
Hits are enriched below; roughly 3.8% of the tested compounds scored in any of these assays.
PAFAH1B3 inh = PAFAH1B3 (human) inhibition. Q15102. recombinant PAFAH1B3, FP-rhodamine probe, fluorescence polarization. inhibition, % at 3.39 µM. 340,000 compounds, 0.28% hits;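 active = inhibition above the screen-wide average of all tested compounds plus 3 SD, cut at about 25% in these data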;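 also: 0% = enzyme with DMSO only and 100% = wells lacking PAFAH1B3 protein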
PAFAH2 inh = inhibitors of human PAFAH2; inhibition, % at 3.39 µM; Q99487; recombinant PAFAH2, FP-rhodamine activity probe, fluorescence polarization; AID 492956; 340,000 compounds, 0.99% hits;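 active = inhibition above the mean over all tested compounds plus 3 SD, cut at about 30% in these data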;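 also: inhibitors block probe labeling of enzyme so polarization drops; 0% = enzyme with DMSO and 100% = wells lacking PAFAH2 protein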
M18AAP inhibitor = PfM18AAP enzyme inhibition | inhibition, % at 7.35 µM | 290,000 compounds, 1.2% hits | recombinant PfM18AAP, H-Glu-NHMec fluorogenic cleavage | AID 1822;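 active = inhibition above the campaign mean inhibition over all tested compounds plus 3 SD, cut at about 28% in these data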;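 also: 0% = plate median of test compound wells and 100% = 2 mM ZnCl2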
pPAFAH inh = pPAFAH (human) enzyme inhibition. Q13093. recombinant pPAFAH, FP-rhodamine probe fluorescence polarization. inhibition, % at 3.39 µM. 330,000 compounds, 1.5% hits. AID 463082;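 active = inhibition above the mean inhibition across the screen plus 3 SD, cut at about 25% in these data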;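 also: inhibitors block binding of the rhodamine activity-based probe so polarization drops; 0% = enzyme with DMSO and 100% = wells lacking pPAFAH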
Target sequence (Q13093 whole entry, looked up): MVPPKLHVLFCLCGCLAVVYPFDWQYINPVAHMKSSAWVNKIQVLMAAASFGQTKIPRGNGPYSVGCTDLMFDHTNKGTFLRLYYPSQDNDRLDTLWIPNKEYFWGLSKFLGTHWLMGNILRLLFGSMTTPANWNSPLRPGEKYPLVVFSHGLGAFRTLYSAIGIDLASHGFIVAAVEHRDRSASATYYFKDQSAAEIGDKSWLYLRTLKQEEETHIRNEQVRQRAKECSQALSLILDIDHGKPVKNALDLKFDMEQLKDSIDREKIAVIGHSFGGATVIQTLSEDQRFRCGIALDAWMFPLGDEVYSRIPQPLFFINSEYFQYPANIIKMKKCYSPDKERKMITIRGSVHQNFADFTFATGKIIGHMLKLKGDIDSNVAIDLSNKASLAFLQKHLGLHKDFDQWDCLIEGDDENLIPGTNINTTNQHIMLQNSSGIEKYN
PAFAH1B2 inh = inhibitors of human PAFAH1B2. P68402. recombinant PAFAH1B2, FP-rhodamine activity probe, fluorescence polarization. inhibition, % at 3.39 µM. 340,000 compounds, 1.2% hits. AID 492953;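 active = inhibition above the mean of all tested compounds plus 3 SD, cut at about 24% in these data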;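 also: 0% = enzyme with DMSO and 100% = wells lacking PAFAH1B2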
Target sequence (P68402 whole entry, looked up): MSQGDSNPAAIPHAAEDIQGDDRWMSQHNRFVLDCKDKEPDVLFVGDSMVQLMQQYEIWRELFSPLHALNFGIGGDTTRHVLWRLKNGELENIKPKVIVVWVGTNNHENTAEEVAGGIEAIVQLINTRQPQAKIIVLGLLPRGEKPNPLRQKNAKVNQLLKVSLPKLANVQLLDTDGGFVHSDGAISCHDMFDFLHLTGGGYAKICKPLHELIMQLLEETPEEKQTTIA
Pemphigus Ab inh = inhibitors of pemphigus antibody binding to human desmoglein-3 | P32926 | AID 588358 | 310,000 compounds, 0.48% hits | binding (percent of control), % at 10 µM | DSG3-coupled beads, scFv-anti-DSG3-GFP binding, flow cytometry; active compounds read low;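 active = binding more than 3 SD below its plate's average and above zero; inconclusive = below that plate limit but binding exactly zero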;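 also: hits lower antibody fragment binding to DSG3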
Starred values were filed as active, the others as inactive; ? = inconclusive; / = no result shown.

SMILES	PAFAH1B3 inh	PAFAH2 inh	M18AAP inhibitor	pPAFAH inh	PAFAH1B2 inh	Pemphigus Ab inh
CC(=O)COC(=O)c1ccc2noc(-c3ccccc3)c2c1	15.0	5.2	30.2*	-1.9	-0.6	94.2
CCNC(=S)/N=C(/Nc1ccc(OC)cc1)Nc1nc(C)cc(C)n1	/	/	13.6	-0.5	/	104.1
O=C(Nc1ccccc1OC(F)F)c1ccc(N2CCCC2=O)cc1	/	/	/	/	/	97.3
O=C(CSc1nnc(C2CC2)n1C1CC1)N1CCN(c2ccc(O)cc2)CC1	/	/	/	/	/	97.9
CCOC(=O)c1cc(CC)sc1NC(=O)c1ccc(N2C(=O)CCC2=O)cc1	-4.7	-0.3	-4.2	-1.0	1.6	78.7*
COc1ccc(CC(=O)NC2CCCCCC2)c(OC)c1	-4.3	1.5	5.1	3.2	3.2	-48.3*
Cc1ccc(SC(C)c2nc(-c3cccnc3)no2)cc1 (stereo unspecified)	8.1	-0.1	-6.0	-2.0	26.5*	97.2
COc1ccc2c(c1)Cc1cc(NC(=O)c3ccccc3-c3ccccc3C(=O)O)ccc1-2	/	/	/	/	/	103.2
Cc1onc(-c2ccccc2)c1-c1ccnn1C(=O)NC(C)C	3.8	-5.7	-5.0	8.3	-8.4	113.5
O=C1c2ccccc2C(=O)N1CCC#C/C=C1\c2ccccc2C(=O)N1c1ccccc1	/	/	/	/	/	100.6
CCN1C(=O)[C@H]2[C@@H](c3ccc(C(F)(F)F)cc3)N[C@]3(CCCN(CC4CCCCC4)C3=O)[C@H]2C1=O	/	/	/	/	/	100.1
COc1ccccc1CN(C)CC(=O)NC(=O)NC1CCCCC1	-1.6	-0.3	/	33.6*	0.2	98.2
O=C(/C=C/c1cccc(F)c1)Nc1cc(S(=O)(=O)N2CCOCC2)ccc1N1CCCC1	5.0	-3.4	-16.1	0.2	10.6	-24.2*
CC(C)(C)c1ccc(C(CC(=O)O)NC(=O)C23CC4CC(CC(C4)C2)C3)cc1 (stereo unspecified)	-6.6	10.4	-2.6	31.1*	25.5*	95.3
Cc1ccc(S(=O)(=O)NCc2ccccc2)cc1C(=O)N(C)CC(=O)Nc1c(Cl)cccc1Cl	4.5	3.3	/	2.9	11.0	89.6
COc1ccc(NCC(O)COc2ccc(C(C)(C)C)cc2)cc1 (stereo unspecified)	7.6	0.4	5.5	12.3	27.0*	/
OC1CC2CCC(C1)N2CCCN1c2ccccc2Sc2ccc(Cl)cc21 (stereo unspecified)	9.1	-0.7	/	/	7.8	95.1
CCN1CCN(C(=S)Nc2ccc(Cl)c(Cl)c2)CC1	-2.3	0.1	-0.2	0.7	-2.1	80.4
CC(NC(=O)COC(=O)C1CC2CCCC(C1)C2=O)c1ccccc1 (stereo unspecified)	-1.6	19.4	/	1.6	6.1	/
CC(=O)Nc1cccc(NC(=O)COC(=O)C2CC3CCCC(C2)C3=O)c1 (stereo unspecified)	15.0	-4.1	-4.1	-3.0	-3.4	107.7
O=C1/C(=C/c2cccs2)CCC/C1=C\c1cccs1	8.2	-1.4	26.7	29.1*	11.7	/
CC1CCN(S(=O)(=O)c2ccc(NC(=O)c3cccs3)cc2)CC1	-2.0	-15.1	-3.8	-2.6	21.2	108.1
CCOC(=O)Cc1csc(NC(=O)COc2ccccc2)n1	0.7	3.4	-5.2	-1.7	-2.6	65.3*
Cc1ccccc1-n1nc2c(c1NC(=O)c1ccc(Br)o1)CSC2	-0.6	-1.0	-4.5	12.1	3.0	86.5*
CC1=NOC2(C1)N(C)c1ccccc1C2(C)C (stereo unspecified)	5.9	0.2	-6.6	-3.4	9.9	101.7
SMILES	PAFAH1B3 inh	PAFAH2 inh	M18AAP inhibitor	pPAFAH inh	PAFAH1B2 inh	Pemphigus Ab inh
O=C(Oc1ccc(-c2cnc3ccccc3n2)cc1)c1ccc(Cl)c([N+](=O)[O-])c1	2.1	0.8	-8.6	-1.2	1.8	94.9
COc1ccc(NC(=S)N2CCN(C(=O)c3ccco3)CC2)cc1OC	4.1	-2.4	-1.7	/	-0.1	113.8
CCOC(=O)Cc1csc(NC(=O)CSc2nc(-c3ccccc3)c(C#N)c(=O)[nH]2)n1	13.9	0.0	-8.9	-3.1	65.1*	104.6
COC(=O)c1ccc2c(c1)NC(=O)C1CCCN21 (stereo unspecified)	/	/	/	-0.2	/	/
COc1cc(C2C3=C(CC(C)(C)CC3=O)N(C)C3=C2C(=O)CC(C)(C)C3)cc(Br)c1O	15.5	7.2	14.4	5.8	6.8	114.2
O=C(COC(=O)c1n[nH]c2ccccc12)NC(=O)NC1CCCCC1	6.6	4.3	-7.9	-3.4	2.4	100.9
O=C(CCN1C(=O)/C(=C\c2ccccc2)SC1=S)NNC(=O)c1cccnc1	6.7	4.9	7.3	3.7	3.2	72.0*
Cc1ccc(S(=O)(=O)N2CCN(C(=O)/C=C/c3ccccc3)CC2)cc1C	5.4	2.8	/	/	-1.7	101.2
CCn1c(SCC(=O)NC2CC2)nnc1-c1ccc(OC)cc1	1.6	1.4	-3.7	0.1	-2.0	/
NNC(=S)NC1CCCCCCCCCCC1	-2.9	6.4	2.7	7.8	55.1*	105.3
COc1ccc(C2=Nn3c(nnc3-c3ccccc3Cl)SC2)cc1OC1CCOC1 (stereo unspecified)	1.1	-6.0	/	3.7	1.4	73.8*
O=C(O)c1ccccc1/C=N/NC(=O)c1cc(-c2ccco2)nc2ccccc12	14.5	19.3	11.0	32.0*	1.1	96.6
O=C(Cc1ccc(F)cc1)OCC(=O)N1CCN(S(=O)(=O)c2ccc(Cl)cc2)CC1	-5.2	11.4	/	32.8*	12.6	103.7
CC(OC(=O)c1cc(Br)ccc1O)C(=O)NC1(C#N)CCCCC1 (stereo unspecified)	4.4	1.1	/	4.4	-1.4	109.0
COc1ccc(NC(=O)c2oc3ccccc3c2NC(=O)COc2ccccc2OC)c(OC)c1	2.0	-4.7	4.1	-8.8	1.4	98.5
CC1(C)CC(NC(=O)C2CCC(=O)N(Cc3ccccc3F)C2)CC(C)(C)C1 (stereo unspecified)	15.4	3.4	-3.7	/	27.5*	107.0
CC(C)c1ccc(C2CC(=O)c3cnc(N4CCc5ccccc5C4)nc3C2)cc1 (stereo unspecified)	-2.7	-0.3	-0.6	0.3	2.7	96.2
CS(=O)(=O)N(CC(=O)N1CCOCC1)c1cccc(F)c1	-0.1	-0.2	5.0	-0.1	-3.4	76.6*
O=C(NCCCn1cccn1)c1cc(COc2ccc(F)cc2Cl)on1	-0.3	-3.3	30.4*	8.1	-0.6	88.5
O=c1c2cc(F)ccc2sn1-c1ccccc1	-2.7	-3.7	/	10.4	1.8	43.2*
CCC(Oc1ccccc1)C(=O)Nc1nnc(S(=O)(=O)Nc2ccccc2)s1 (stereo unspecified)	-0.2	0.6	-0.7	32.6*	8.1	91.6
Cc1c(N=C2NN=C(c3c[nH]c4ccccc34)CS2)c(=O)n(-c2ccccc2)n1C	2.2	2.7	10.3	1.5	1.6	85.0*
Cc1cc(C)cc(OCC(=O)OCC(=O)NCCC2=CCCCC2)c1	2.0	-3.9	-10.9	19.9	5.7	-9.8*
O=C1C=C(NCc2ccc(Cl)cc2)CC(c2ccco2)C1 (stereo unspecified)	12.1	10.9	9.9	11.0	29.1*	/
CCN(CC)CCNC(=O)c1cccc(NC(=O)C(=O)c2cc(Br)ccc2NC(C)=O)c1	13.7	-4.0	-3.0	0.1	1.0	105.9
Cc1ccc(/C=C2/SC(=O)NC2=S)o1	45.2*	59.8*	26.3	/	26.1*	103.2
CCN(CC)CCn1c(=S)[nH]c2cc(C(=O)NCCc3ccc(OC)c(OC)c3)ccc2c1=O	/	/	/	/	/	92.0
